Experimental findings from PubChem BioAssay AID1863 (Southern Research Specialized Biocontainment Screening …, 2009) are described below.

Each structure is given as a SMILES string. The whole screen tested about 300,000 compounds, of which about 480 (0.16%) were called active. These entries were drawn from the full list. Results with a measured potency or affinity are listed apart. A number with no mark means an inactive call.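 Rule for the calls: active = inhibition over 29.93%, a cutoff 3 SD above the screen mean, later confirmed by dose response; inconclusive = inhibition over 29.93% but no dose response follow-up; inactive = inhibition at most 29.93% or unconfirmed.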

The nature of this test: inhibitors of PhoP regulon expression, primary screen, Salmonella Typhimurium, GFP reporter (AID 1863).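 Note: 0% = low Mg2+ inducing control and 100% = high Mg2+ repressing control.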 Conditions: S. Typhimurium PhoP-regulated promoter GFP reporter, 4 h; at 50 µM; hits give high values.
A word on the inhibition: it is the drop in the measured response relative to a control, in per cent. `O=C(Nc1ccc(N2CCOCC2)c(Cl)c1)c1ccc(F)cc1`: the inhibition was -2.15%.
As for `S=C(NCC1CCCO1)c1ccc(Br)cc1` (centres undefined), the figure is 2.88%; as for `CCOC(=O)C1(C)/C(=N/Nc2ccccc2)C(=O)C(=O)N1c1ccccc1` (centres undefined), -7.22%; as for `CCCn1cnnc1CNC(=O)C1CCC(=O)N(CCCc2ccccc2)C1` (centres undefined), 2.57%.
For `CCOC(=O)c1cc(S(=O)(=O)NCC2CCN(Cc3cccc(C)c3)CC2)cn1C`, the inhibition was 1.53%.
In the case of `O=C(Nc1ccnn1C1CCN(C(=O)c2c(F)cccc2F)CC1)C1CC1`, the inhibition was -1.51%.
As for `Cc1ncc(CN2CCCC(CCC(=O)NCc3ccc(F)c(F)c3)C2)s1` (centres undefined), the figure is -2.44%; as for `Cn1cnc([N+](=O)[O-])c1Oc1ccc2ccccc2c1`, 16.2%; as for `Cn1cnc([N+](=O)[O-])c1Oc1ccccc1`, 21.7%.
As for `CCCCCCC(C)n1[nH]c(=O)cc1N` (centres undefined), the figure is 0.2%.
As for `Cc1ccc(-c2noc(CN3C(C)CCCC3C)n2)cc1` (centres undefined), the figure is 3.05%; as for `Cc1ccc(C(=O)NC2CCCCC2)cc1S(=O)(=O)N1CCCC1`, 4.45%; as for `O=C(O)c1cc(S(=O)(=O)NC(CO)C(O)c2ccc([N+](=O)[O-])cc2)ccc1Br` (centres undefined), 8.08%.
Consider `CS(=O)(=O)c1ccc(C(=O)NCc2ccccc2F)cc1`, for which the inhibition was -3.92%.
Under `Cc1ccc(NC(=S)NC(CO)C(O)c2ccc([N+](=O)[O-])cc2)cc1` (centres undefined) stands 8.17%; under `CS(=O)(=O)c1ccc(C(=O)NC(Cc2ccccc2)c2ccccc2)cc1` (centres undefined), 4.54%; under `Cc1cccc(CN2CCN(Cc3cccc(-n4cccn4)c3)CC2CCO)n1` (centres undefined), -2.39%.
Under `O=C1CCN(Cc2ccc(Cl)cc2)N1` stands -4.83%.
Regarding `CC(=O)c1cccc(S(=O)(=O)Nc2ccc(N3CCOCC3)cc2)c1`, the inhibition is -4.4%.
As for `NCCCC[C@H]1CN=C(N)N1CCCCC1CCCCC1`, the figure is 11.9%; as for `CCCCN1C(N)=NC[C@@H]1c1ccccc1`, -3.32%; as for `NC1=NC[C@@H](Cc2ccc(O)cc2)N1CC1CCCCC1`, -0.19%.
As for `CCCCN1C(N)=NC[C@H]1Cc1ccc(O)cc1`, the figure is 5.24%; as for `NC1=NC[C@@H](Cc2ccc(O)cc2)N1CCC12CC3CC(CC(C3)C1)C2`, -0.89%.
As for `NC1=NC[C@H](Cc2ccc(O)cc2)N1CC1CCCCC1`, the figure is 3.06%; as for `CCCCN1C(N)=NC[C@@H]1Cc1ccc(O)cc1`, 0.58%.
For the molecule `NC1=NC[C@H](c2ccccc2)N1CC1CCCCC1`, the inhibition was -3.43%.
Regarding `Cc1ccccc1OCC(=O)Nc1ccc(N2CCN(C)CC2)c(Cl)c1`, the inhibition was 5.97%.
With `COC(=O)c1ccc(OCC(=O)c2ccc(C)c(C)c2)cc1`, the inhibition was -11.3%.
Consider `CCOC(=O)c1c(-c2ccccc2)nc2cc(C)ccn12`, for which the inhibition was -0.32%.
Under `Nc1nonc1NN=C1CCCCC1` stands 2.62%.
For `COc1ccc(N(CC(=O)NC2CCCC2)C(=O)c2ccc(C)s2)cc1OC`, the inhibition is -1.51%.
As for `Cc1ccc(S(=O)(=O)N/N=C/c2cccs2)cc1`, the figure is 1.58%.
For `COc1ccc(OC)c(S(=O)(=O)CC(O)CS(=O)(=O)c2ccccc2)c1` (centres undefined), the inhibition was -7.1%.
As for `O=C(CC1C(=O)NCCN1CCCc1ccccc1)NCCc1ccccc1F` (centres undefined), the inhibition was 5.1%.
Turning to `CN(C)C1=NC[C@H](Cc2ccccc2)N1CCCC1CCCC1`, the inhibition was -2.38%.
For `NC1=NC[C@H](Cc2ccccc2)N1CC1CCCCC1`, the inhibition was -1.5%.
Under `O=C(Oc1ccc(/C=N/NC(=O)c2ccccc2O)cc1)c1ccccc1` stands -2.42%.
Under `Cc1nn(-c2ccccc2)c(N2CCCC2)c1/C=N/NC(=O)c1ccccc1O` stands -4.47%; under `Cc1ccc(CCNC(=O)C2CCCN(S(=O)(=O)c3c(C)nn(C)c3C)C2)cc1` (centres undefined), -2.59%.
Consider `Cc1[nH]c2ccccc2c1C(=O)CSC(=S)N1CCCCC1`, for which the inhibition was -9.67%.
Under `O=C(Cc1nnc(NC(=O)Nc2ccccc2)s1)Nc1ccccc1` stands 0.5%.
On to `Cc1cccc(NC(=S)N2CCC(N(C)CC3CCCO3)CC2)c1` (centres undefined), for which the inhibition was 2.69%.
On to `Cc1cc(C(C)(C)C)ccc1OCCCCN1CCCC1`, for which the inhibition is -7.85%.
As for `Cc1cc[n+](CC[n+]2ccc(C)cc2)cc1`, the figure is 6.23%.
As for `CCC(C)(C)c1ccc(OCC(=O)N(C)C)c(C(C)(C)CC)c1`, the figure is -2.72%; as for `CCC(C)(C)c1ccc(OCCCC[n+]2cccc(C)c2)c(C(C)(C)CC)c1`, 25.6%.
As for `Cc1nc2c(ncn2-c2ccccc2)c(=O)n1NC(=O)CN1CCN(C)CC1`, the figure is 4.84%; as for `COc1ccc(CNc2ncccc2[N+](=O)[O-])cc1`, 2.57%; as for `COC(C(=O)Nc1ccc(Br)cc1F)c1ccccc1` (centres undefined), 4.52%.
Take `COc1ccc2[nH]cc(/C=N/NS(=O)(=O)c3ccc(C)cc3)c2c1`: the inhibition is -5.48%.
As for `NC(=S)N/N=C/c1c[nH]c2ccc(OCc3ccccc3)cc12`, the figure is 1.88%; as for `N=c1n(Cc2ccc(Cl)cc2)c2ccccc2n1CC(O)COc1ccccc1` (centres undefined), 3.85%; as for `COc1ccccc1OCC(O)Cn1c(=N)n(Cc2ccccc2)c2ccccc21` (centres undefined), -0.92%.
As for `O=C(NC1CCCCC1)C1COc2ccccc2O1` (centres undefined), the figure is 1.35%; as for `O=C(N/N=C/C=C/c1ccccc1[N+](=O)[O-])c1cccs1`, -10.8%; as for `Cc1scc(C(=O)N/N=C/c2ccco2)c1C`, 0.79%.
As for `Cc1cc(C(=O)N/N=C/c2ccc([N+](=O)[O-])o2)c(C)o1`, the figure is -2.92%; as for `O=C(N/N=C/C=C/c1ccc([N+](=O)[O-])cc1)c1cccs1`, -4.65%.
On to `O=C(N/N=C/c1ccc([N+](=O)[O-])o1)c1ccncc1`, for which the inhibition is 3.52%.
Under `CCCC(=O)Nc1ccc(C(=O)N/N=C/c2ccc([N+](=O)[O-])o2)cc1` stands -16.6%.
Under `OC1CCN(Cc2ccc(OCc3ccccc3)cc2)CC1` stands 2.08%; under `O=S(=O)(c1ccc(Br)cc1)N1CCN=C1SCc1cccc(F)c1`, -2.02%; under `Cc1c(C(=O)N(Cc2cccc(Br)c2)C2CCS(=O)(=O)C2)oc2ccc(F)cc12` (centres undefined), 3.11%.
As for `O=C(ONC1=NCCCCC1)c1ccc(Cl)cc1`, the figure is -13.6%; as for `Cc1nn(C)c(=O)n1-c1ccccc1`, 0.59%.
Consider `O=C(N/N=C/c1ccccc1[N+](=O)[O-])c1cccs1`, for which the inhibition is -1.95%.
Regarding `O=C(N/N=C\c1cc2c(cc1[N+](=O)[O-])OCO2)c1cccs1`, the inhibition was -4.81%.
Turning to `O=C(N/N=C/c1ccc(Br)s1)c1cccs1`, the inhibition was 0.89%.
Turning to `O=C(N/N=C\c1ccc(Cl)s1)c1cccs1`, the inhibition was -9.8%.
Turning to `COc1ccccc1NC(=O)Nc1ccc(Cl)c(S(=O)(=O)Nc2ccccc2OC)c1`, the inhibition was -18.5%.
Under `CCOc1ccc(CN(CC)C(=O)c2ccc3c(c2)[nH]c(=O)c(=O)n3CC)cc1OC` stands 2.8%.
Under `COc1ccccc1CCNC(=O)C1(C)CC1(Cl)Cl` (centres undefined) stands -0.33%.
Under `O=C(CN1CCN(Cc2ccccc2)CC1)NCc1ccc(Cl)cc1` stands 3.85%.
In the case of `CCOC(=O)C1CCCN(C(=O)c2ccccc2NC(C)=O)C1` (centres undefined), the inhibition is 8.46%.
As for `OCCn1c(CSc2nnc(-c3ccco3)n2-c2ccccc2)nc2ccc(Cl)cc21`, the figure is 8.64%.
Under `COc1cccc(-c2nc(=S)c3c(n2CCCO)CCCC3)c1` stands 6.79%.
In the case of `CSc1cccc(NC(=S)N(CCCN2CCCC2)Cc2cccs2)c1`, the inhibition was 2.61%.
Consider `CN1\C(=C/C=C/C=C/C=[N+](C)C)C(C)(C)c2ccccc21`, for which the inhibition is -18.9%.
Under `CN1/C(=C\C=O)C(C)(C)c2ccccc21` stands 4.13%.
As for `O=C(c1ccccc1)c1ccccn1`, the figure is 3.01%; as for `Cc1ccccc1-c1nnc(SCCOc2ccc3c(C)cc(=O)oc3c2)o1`, 0.64%; as for `Cc1ccc(S(=O)(=O)CC(=O)c2ccc([N+](=O)[O-])cc2)cc1`, -7.13%.
Take `CCn1cc(C(=O)NN)c(=O)c2cc(F)c(N3CCOCC3)cc21`: the inhibition is -6.58%.
As for `CCn1cc(C(=O)NCc2ccccn2)c(=O)c2cc(F)c(N3CCN(C)CC3)cc21`, the inhibition is 17.4%.
Turning to `CCCCCOC(=O)NCC(O)c1ccccc1` (centres undefined), the inhibition was 10.7%.
In the case of `N#CC1=C(N)N(c2ccccc2)C(c2cccc([N+](=O)[O-])c2)C1(C#N)C#N` (centres undefined), the inhibition is -7.85%.
Under `O=C(Cc1ccccc1)c1c[nH]c(C(=O)NCCCN2CCOCC2)c1` stands -3.4%; under `O=C(Nc1ccccc1N1CCOCC1)C1CCN(S(=O)(=O)c2ccc(F)cc2)CC1`, -4.59%; under `O=C(Nc1ccc(CN2CCOCC2)cc1)c1cccc(-c2cc3ccccc3oc2=O)c1`, -5.22%.
As for `O=C1c2ccccc2NC(c2ccc(Cl)cc2Cl)N1O` (centres undefined), the figure is 0.793%.
For `Cc1cc([N+](=O)[O-])ccc1-c1ccc(C2Nc3ccccc3C(=O)N2O)o1` (centres undefined), the inhibition was -3.84%.
Under `O=C1c2ccccc2NC(c2ccco2)N1O` (centres undefined) stands 7.8%; under `O=C1c2ccccc2NC(c2ccc(-c3cccc([N+](=O)[O-])c3)o2)N1O` (centres undefined), 43%.
Under `O=C(N/N=C/c1ccccc1[N+](=O)[O-])c1ccc2c(c1)OCCO2` stands -4.47%.
`CCOC(=O)c1sc(=S)n(-c2ccc(C)cc2)c1SC`: the inhibition was -0.48%.
Under `Nc1nc(N2CCOCC2)nc2ccccc12` stands 19.6%; under `Nc1nc(N2CCCCC2)nc2ccccc12`, 0.383%; under `O=C(N/N=C\c1cccc(Cl)c1)c1ccc(Cn2cc(Br)c([N+](=O)[O-])n2)o1`, -28.5%.
